From PubChem BioAssay (EPA / NIEHS)
Inconclusive results are not listed. Active and inactive are the calls of the source. The calls were made as follows, unless noted: active = hit-call score of the fitted dose curve at least 0.9, where 1 is the maximum; inconclusive = response in the unintended direction; inactive = score below 0.9.

Experiments:
[1] = molecular target: Cellular tumor antigen p53 (Homo sapiens) (UniProt P04637); test: TOX21_p53_BLA_p2_ratio: Tox21 HCT-116 p53 Agonism Beta-lactamase Assay, Ratio, Phase 2 (AID 2283592)
Cellular tumor antigen p53 (Homo sapiens), sequence (P04637 whole entry, looked up): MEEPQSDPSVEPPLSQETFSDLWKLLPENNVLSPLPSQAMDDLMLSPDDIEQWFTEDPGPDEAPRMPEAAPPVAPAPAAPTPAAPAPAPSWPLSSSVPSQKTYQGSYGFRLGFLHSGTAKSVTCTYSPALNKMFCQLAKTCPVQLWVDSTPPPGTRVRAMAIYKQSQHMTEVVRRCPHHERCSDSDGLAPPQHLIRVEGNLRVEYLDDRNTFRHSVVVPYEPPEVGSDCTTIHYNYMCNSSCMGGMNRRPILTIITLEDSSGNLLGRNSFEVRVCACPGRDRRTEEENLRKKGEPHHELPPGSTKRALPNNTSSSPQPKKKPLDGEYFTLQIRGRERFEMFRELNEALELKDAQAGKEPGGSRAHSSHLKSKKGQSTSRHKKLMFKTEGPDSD
Procedure, shortened: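 HCT-116 cells with p53-responsive beta-lactamase reporter, 4000 cells/well, preincubated 5 h, then compound in DMSO (217-fold dilution) for 16 h at 37C. CCF4-AM substrate 2 h at room temperature; 460/530 nm emission ratio fitted upward versus DMSO.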

[2] = TOX21_p53_BLA_p3_viability: Viability Assessment in the Tox21 HCT-116 p53 Agonism Beta-lactamase Assay, Phase 3 (AID 2283593);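 also: cells exposed to compound for 16 h before reading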
Procedure, shortened: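 HCT-116 cells (4000/well) rested 5 h at 37C, then got DMSO compounds by pin tool (217-fold dilution) for 16 h at 37C, 5% CO2. After the bla read, CellTiter-Glo was added and luminescence read at 30 min, room temperature.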

[3] = molecular target: Cellular tumor antigen p53 (Homo sapiens) (UniProt P04637); test: TOX21_p53_BLA_p3_ratio: Tox21 HCT-116 p53 Agonism Beta-lactamase Assay, Ratio, Phase 3 (AID 2283596)
Procedure, shortened: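 HCT116 p53-bla cells (4000/well) given compound in DMSO (217-fold dilution) after 5 h, incubated 16 h at 37C. CCF4-AM substrate 2 h at room temperature; 460/530 nm emission ratio, gain fitted against DMSO.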

[4] = TOX21_p53_BLA_p4_viability: Viability Assessment in the Tox21 HCT-116 p53 Agonism Beta-lactamase Assay, Phase 4 (AID 2283597);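 also: hits lower the luminescence signal meaning cytotoxicity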
Procedure, shortened: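 HCT-116 p53-bla cells, 4000/well, dosed after 5 h attachment and incubated 16 h at 37 °C, 5% CO2. Viability from CellTiter-Glo ATP luminescence after 30 min at room temperature, taken after the beta-lactamase read; loss of signal indicates cytotoxicity.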

[5] = molecular target: Cellular tumor antigen p53 (Homo sapiens) (UniProt P04637); test: TOX21_p53_BLA_p5_ratio: Tox21 HCT-116 p53 Agonism Beta-lactamase Assay, Ratio, Phase 5 (AID 2283599)
Procedure, shortened: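 HCT-116 cells carrying a p53-inducible beta-lactamase reporter were seeded at 4000 cells/well and dosed after 5 h with compound in DMSO (217-fold dilution). After 16 h at 37C, CCF4-AM substrate was added for 2 h, and the 460/530 nm emission ratio was scored as gain-of-signal versus DMSO.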

[6] = molecular target: Cellular tumor antigen p53 (Homo sapiens) (UniProt P04637); test: TOX21_p53_BLA_p4_ratio: Tox21 HCT-116 p53 Agonism Beta-lactamase Assay, Ratio, Phase 4 (AID 2283601)
Procedure, shortened: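 HCT116 cells carrying an inducible beta-lactamase reporter were plated at 4000 cells/well, rested 5 h, then exposed to compounds in DMSO (217-fold dilution) for 16 h at 37C. CCF4-AM substrate was loaded 2 h at room temperature; 460/530 nm emission ratio scored gain-of-signal versus DMSO.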

[7] = TOX21_p53_BLA_p5_viability: Viability Assessment in the Tox21 HCT-116 p53 Agonism Beta-lactamase Assay, Phase 5 (AID 2283600)
Procedure, shortened: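 HCT-116 p53 beta-lactamase reporter cells, 4000/well, were exposed to compound (pin transfer, 217-fold dilution) for 16 hours at 37C. Cellular ATP was read by CellTiter-Glo luminescence after 30 min at room temperature.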

[8] = CCTE_Harrill_HTTr_Viability_MCF7: CCTE's 6-hour Cell Viability Assessment for the High-Throughput Transcriptomics (HTTr) Platform, in MCF-7 cells cultured in DMEM + 10% fetal bovine serum, Harrill Lab (AID 2284010; active = hit-call score of the fitted dose curve at least 0.9, where 1 is the maximum; inactive = score below 0.9)
Procedure, shortened: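 Cells were dosed with chemicals in an eight-point dilution series, imaged 6 hours later for propidium iodide uptake, and the endpoint was analyzed by bidirectional fitting against DMSO as negative control.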

[9] = CCTE_Harrill_HTTr_Apoptosis_MCF7: CCTE's 6-hour Apoptosis Assessment for the High-Throughput Transcriptomics (HTTr) Platform, in MCF-7 cells cultured in DMEM + 10% fetal bovine serum, Harrill Lab (AID 2284011; active = hit-call score of the fitted dose curve at least 0.9, where 1 is the maximum; inactive = score below 0.9)
Procedure, shortened: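 MCF-7 cells in DMEM + 10% FBS exposed 6 h to chemicals over an eight-point dilution series. Caspase-3/7 activation imaged by high-content CellEvent Green staining; fitted bidirectionally versus DMSO.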

[10] = TOX21_p53_BLA_p2_viability: Viability Assessment in the Tox21 HCT-116 p53 Agonism Beta-lactamase Assay, Phase 2 (AID 2283591);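 also: actives lower the ATP signal meaning cytotoxicity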
Procedure, shortened: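 HCT-116 p53-bla cells (4000/well) rested 5 h at 37C, then received compounds in DMSO (217-fold dilution) for 16 h at 37C, 5% CO2. After the CCF4 read, CellTiter-Glo was added; ATP luminescence was read after 30 min at room temperature.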

PGR (gene 5241) [11] = molecular target: PGR (gene 5241) (UniProt P06401); test: TOX21_PR_BLA_Followup_Agonist_ratio: Tox21 HEK293 Progesterone Receptor (PR) Agonism Beta-lactamase Follow-Up Assay, Ratio (AID 2283933)
PGR (gene 5241), sequence (P06401 whole entry, looked up): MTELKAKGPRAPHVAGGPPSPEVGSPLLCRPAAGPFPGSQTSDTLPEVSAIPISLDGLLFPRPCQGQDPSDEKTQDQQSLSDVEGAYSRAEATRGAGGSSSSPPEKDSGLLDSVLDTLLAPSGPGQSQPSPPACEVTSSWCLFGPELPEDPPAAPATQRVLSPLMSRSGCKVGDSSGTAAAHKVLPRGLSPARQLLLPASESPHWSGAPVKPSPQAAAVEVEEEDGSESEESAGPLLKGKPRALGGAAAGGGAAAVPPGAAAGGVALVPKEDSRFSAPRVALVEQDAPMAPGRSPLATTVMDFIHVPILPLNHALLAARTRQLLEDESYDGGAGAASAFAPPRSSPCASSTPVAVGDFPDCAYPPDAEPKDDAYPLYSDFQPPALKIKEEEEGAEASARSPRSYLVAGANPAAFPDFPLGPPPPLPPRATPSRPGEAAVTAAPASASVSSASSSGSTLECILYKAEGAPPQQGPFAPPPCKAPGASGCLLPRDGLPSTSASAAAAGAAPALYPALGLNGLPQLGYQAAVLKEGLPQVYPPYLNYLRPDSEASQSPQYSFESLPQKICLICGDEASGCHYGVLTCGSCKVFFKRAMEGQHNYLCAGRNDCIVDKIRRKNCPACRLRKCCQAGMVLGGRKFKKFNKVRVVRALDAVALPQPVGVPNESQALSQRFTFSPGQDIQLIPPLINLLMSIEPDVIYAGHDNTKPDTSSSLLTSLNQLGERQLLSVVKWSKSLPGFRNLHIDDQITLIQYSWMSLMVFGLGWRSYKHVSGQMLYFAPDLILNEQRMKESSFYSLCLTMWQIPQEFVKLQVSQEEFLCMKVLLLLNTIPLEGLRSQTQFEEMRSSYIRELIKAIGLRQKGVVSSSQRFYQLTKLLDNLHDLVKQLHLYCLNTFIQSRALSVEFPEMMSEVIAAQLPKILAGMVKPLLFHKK
Procedure, shortened: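 HEK293T PR-UAS-bla, 2% CS-FBS; 6 hr preincubation, cpd/DMSO pinned, 16 hr 37C/5% CO2; LiveBLAzer B/G 2 hr RT; FRET ch2/ch1 ratio, agonist direction vs DMSO. Viability by CellTiter-Glo in same wells.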

PGR (gene 5241) [12] = molecular target: PGR (gene 5241) (UniProt P06401); test: TOX21_PR_BLA_Followup_Antagonist_ratio: Tox21 HEK293 Progesterone Receptor (PR) Antagonism Beta-lactamase Follow-Up Assay, Ratio (AID 2283934)
Procedure, shortened: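 HEK293T PR-UAS-bla, 2% CS-FBS; 6 hr plating, then cpd + R5020 (1 nM final), 16 hr 37C/5% CO2. B/G FRET substrate 2 h RT. Ratio ch2/ch1 vs DMSO; CellTiter-Glo viability multiplexed, autofluorescence checked.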

PGR (gene 5241) [13] = molecular target: PGR (gene 5241) (UniProt P06401); test: TOX21_PR_LUC_Followup_Agonist: Tox21 HEK293 Progesterone Receptor (PR) Agonism Luciferase Follow-Up Assay (AID 2283937; active = hit-call score of the fitted dose curve at least 0.9, where 1 is the maximum; inactive = score below 0.9)
Procedure, shortened: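 Cells: HEK293-PR-A-luc, 3,000/well, 10% charcoal-stripped FBS assay medium. Compound added after 5 h; 16 h, 37C, 0% CO2. ONE-Glo luciferase, luminescence. Positive fit vs DMSO.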

PGR (gene 5241) [14] = molecular target: PGR (gene 5241) (UniProt P06401); test: TOX21_PR_LUC_Followup_Antagonist: Tox21 HEK293 Progesterone Receptor (PR) Antagonism Luciferase Follow-Up Assay (AID 2283938);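 also: curve fitted upward as signal gain over DMSO baseline despite antagonist label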
Procedure, shortened: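 HEK293-PR-A-luc cells, 3,000/well, preincubated 5 h at 37C before compound addition in DMSO; 16 h compound exposure at 37C. ONE-Glo luciferase luminescence read after 30 min at room temperature, fitted relative to DMSO baseline.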

[15] = TOX21_PR_LUC_Followup_Agonist_viability: Viability Assessment in the Tox21 HEK293 Progesterone Receptor (PR) Agonism Luciferase Follow-Up Assay (AID 2283941);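 also: loss of signal means cytotoxicity so actives lower viability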
Procedure, shortened: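 Cells were kept 5 days in charcoal-stripped serum medium before plating HEK293-PR-A-luc at 3,000 cells/well. After 5 h they received DMSO-dissolved compound and incubated 16 h at 37C. Viability was taken from CellTiter-Glo ATP luminescence.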

[16] = molecular target: Thyroid hormone receptor alpha (Rattus norvegicus) + Thyroid hormone receptor beta (Rattus norvegicus) (UniProt P18113+P63059); test: TOX21_TR_LUC_GH3_Antagonist_Followup: Tox21 GH3 Thyroid Hormone Receptor Antagonism Luciferase Follow-Up Assay (AID 2283942)
Procedure, shortened: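 Rat pituitary GH3 cells with a TRα/TRβ-driven luciferase reporter, 5 h attachment, then 15 concentrations (92 uM to 5nM final) plus 1.0 nM T3 agonist, 24 h at 37C/5% CO2. ONE-Glo luminescence; signal change fitted against DMSO baseline.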

[17] = TOX21_TRB_BLA_Antagonist_Followup_viability: Viability Assessment in the Tox21 Thyroid Hormone Receptor beta Antagonism Beta-lactamase (BLA) Follow-Up Assay (AID 2283961)
Procedure, shortened: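 HEK293T cells with GAL4-human TRβ LBD and UAS-bla reporter, 3,000 cells/well in 2% charcoal-stripped FBS medium; 11-point concentrations in triplicate, 18 h at 37C. Viability from ATP by CellTiter-Glo luminescence, 30 min RT, same plates.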

[18] = molecular target: Retinoic acid receptor RXR-alpha (Homo sapiens) (UniProt P19793); test: TOX21_TR_RXR_BLA_Antagonist_Followup_ratio: Tox21 Thyroid Hormone Receptor beta Retinoid X Receptor alpha (RXRa) Antagonism Beta-lactamase (BLA) Follow-Up Assay, Ratio (AID 2283972)
Retinoic acid receptor RXR-alpha (Homo sapiens), sequence (P19793 whole entry, looked up): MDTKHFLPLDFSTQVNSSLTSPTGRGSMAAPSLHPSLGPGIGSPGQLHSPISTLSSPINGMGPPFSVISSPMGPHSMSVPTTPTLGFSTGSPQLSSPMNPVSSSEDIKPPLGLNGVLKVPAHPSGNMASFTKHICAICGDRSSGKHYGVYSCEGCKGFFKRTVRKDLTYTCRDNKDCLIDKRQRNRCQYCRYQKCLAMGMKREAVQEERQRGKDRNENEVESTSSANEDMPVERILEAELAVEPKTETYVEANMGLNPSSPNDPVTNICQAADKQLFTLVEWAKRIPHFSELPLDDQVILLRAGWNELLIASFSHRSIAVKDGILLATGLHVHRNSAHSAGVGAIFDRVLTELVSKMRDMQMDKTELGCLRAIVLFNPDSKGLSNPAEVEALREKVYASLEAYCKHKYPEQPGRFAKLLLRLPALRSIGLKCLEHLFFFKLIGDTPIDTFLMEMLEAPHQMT
Procedure, shortened: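 RXRa-UAS-bla HEK293T cells, 2,500/well in phenol red-free DMEM with 2% charcoal-stripped FBS, 5 h attachment, then compounds (11 concentrations, triplicate) for 16 h at 37C; FRET-B/GCCF4-AM substrate 2 h RT; 460:530 nm ratio, loss of signal vs DMSO.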

[19] = TOX21_TR_RXR_BLA_Antagonist_Followup_viability: Viability Assessment in the Tox21 Thyroid Hormone Receptor beta Retinoid X Receptor alpha (RXRa) Antagonism Beta-lactamase (BLA) Follow-Up Assay (AID 2283979)
Procedure, shortened: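 RXRa-UAS-bla HEK293T cells seeded 2,500/well in phenol red-free DMEM with 2% charcoal-stripped FBS, attached 5 h, then exposed to compounds at 11 concentrations in triplicate for 16 h at 37C/5% CO2. Viability read by CellTiter-Glo ATP luminescence; bidirectional fit versus DMSO.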

[20] = TOX21_PR_BLA_Followup_Agonist_viability: Viability Assessment in the Tox21 HEK293 Progesterone Receptor (PR) Agonism Beta-lactamase Follow-Up Assay (AID 2283935);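 also: signal loss means lower viability so actives are cytotoxic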
Procedure, shortened: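 HEK293T PR-UAS-bla, 3,000 cells/well, 2% CS-FBS; 6 hr pre-incubation; cpd in DMSO, 16 hr 37C; LiveBLAzer 2 hr RT, then CellTiter-Glo 30 min RT, luminescence. Decrease = lost viability.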

[21] = TOX21_PR_BLA_Followup_Antagonist_viability: Viability Assessment in the Tox21 HEK293 Progesterone Receptor (PR) Antagonism Beta-lactamase Follow-Up Assay (AID 2283936);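 also: hits lower the luminescence signal meaning cytotoxicity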
Procedure, shortened: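 PR-UAS-bla HEK293T cells (3,000/well, 2% charcoal-stripped FBS) given compound plus R5020 agonist, 16 h at 37C. CellTiter-Glo added after bla read, 30 min at room temperature; luminescence loss indicates cytotoxicity.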

THRA (gene 7067) = THRA (gene 7067) (UniProt P10827); test: TOX21_TRA_COA_Antagonist_Followup_ratio: Tox21 Thyroid Hormone Receptor alpha Antagonism through Coactivator Recruitment Follow-Up Assay, Ratio (AID 2283953)
THRA (gene 7067), sequence (P10827 whole entry, looked up, the tested form may be a part): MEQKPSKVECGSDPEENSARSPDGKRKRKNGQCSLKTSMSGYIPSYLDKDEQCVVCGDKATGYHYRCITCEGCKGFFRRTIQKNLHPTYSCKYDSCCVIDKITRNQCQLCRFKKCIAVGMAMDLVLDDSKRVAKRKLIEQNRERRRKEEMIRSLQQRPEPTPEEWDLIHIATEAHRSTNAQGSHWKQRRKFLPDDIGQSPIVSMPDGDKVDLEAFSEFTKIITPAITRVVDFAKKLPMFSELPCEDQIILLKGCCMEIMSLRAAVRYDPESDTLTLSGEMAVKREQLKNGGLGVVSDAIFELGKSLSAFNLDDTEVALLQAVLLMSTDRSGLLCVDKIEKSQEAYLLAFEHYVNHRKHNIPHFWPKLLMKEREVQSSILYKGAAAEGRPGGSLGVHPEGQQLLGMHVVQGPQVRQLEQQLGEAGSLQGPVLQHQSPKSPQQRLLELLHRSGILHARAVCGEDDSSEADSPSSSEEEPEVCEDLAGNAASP
Procedure, shortened: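 520:495 nm emission ratio (excitation 340 nm) reports fluorescein-SRC-2 peptide recruitment to GST-TRα LBD by TR-FRET with Tb anti-GST antibody. Values were normalized to DMSO (0%) and T3 control wells (100%); loss of signal indicated antagonism.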

Measured: AC50

CCOP(=O)(OCC)SCCSCC (tested in a mixture with another compound)
inactive: [1] | [2] | [3] | [4] | [5] | [6]

CCCC(C)(COC(N)=O)COC(=O)NC(C)C (configuration not stated)
inactive: [1] | [2] | [3] | [4] | [5] | [7] | [6] | [8] | [9]

CCCOC(=O)Cc1ccc(OCC(=O)N(CC)CC)c(OC)c1
inactive: [10] | [6]

Cc1cc(Cl)ccc1N=CN(C)C
inactive: [1] | [2] | [3] | [4] | [5] | [7] | [6]

CC(C)NCC(O)c1ccccc1Cl (configuration not stated)
inactive: [1] | [2] | [3]

Clc1ccc(-c2ccc(Cl)c(Cl)c2Cl)c(Cl)c1Cl
inactive: [1] | [2] | [3] | [4] | [5] | [6]

c1cncc([C@@H]2CCCCN2)c1
inactive: [1] | [2]

CC[C@]1(O)CC[C@H]2[C@@H]3CCC4=CCCC[C@@H]4[C@H]3CC[C@@]21C
active: [1] 3.73 µM | [3] 3.62 µM | [5] 7.06 µM | [6] 7.04 µM | PGR (gene 5241) [11] 0.686 µM | PGR (gene 5241) [13] 0.0421 µM | [18] 14.3 µM
not listed: [8] | [9] | [10] | [20] | [21] | THRA (gene 7067)
inactive: all other assays above

CCOP(=S)(OCC)Oc1cc(Cl)c(Br)cc1Cl
active: [4] 72.9 µM | PGR (gene 5241) [12] 6.49 µM | PGR (gene 5241) [14] 5.76 µM
not listed: [8] | [9] | [10] | [16] | [17] | [18] | [19] | THRA (gene 7067)
inactive: all other assays above

CCCCCCI
inactive: [1] | [2] | [3] | [4] | [5] | [7] | [6]

CNC(=O)Oc1c(C(C)(C)C)cc(C)cc1C(C)(C)C
inactive: [1] | [2]

CC(=O)[C@H]1CC[C@H]2[C@@H]3CC[C@@H]4C[C@H](O)CC[C@]4(C)[C@H]3CC[C@]12C
inactive: [1] | [2] | [3] | [4] | [5] | [7] | [6] | [16] | THRA (gene 7067) | [17] | [19]

ClC(Cl)(Cl)Br
inactive: [1] | [2] | [3] | [4] | [5] | [7] | [6]
